Measured values reported in PubChem BioAssay (NCI).
The panel holds about 83,000 compounds, 20% with a hit somewhere; the sample as a whole holds those more often.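 Cell lines were cultured in 96-well plates, exposed to a single compound concentration, and assessed for percent growth 48 hours later.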 The source made the active and inactive calls. How the source made its calls: active means growth percent below 10; inactive means the rest.

Key:
Assay in all cases: NCI-60 one-dose screen, 48 h (100 = growth as untreated, 0 = no growth, -100 = all killed)
Details in all cases: 10 µM unless noted
NCI-H23 lung = tested on: NCI-H23 lung
NCI-H226 lung = tested on: NCI-H226 lung
NCI-H322M lung = tested on: NCI-H322M lung
HOP-62 NSCLC = tested on: HOP-62 NSCLC
NCI-H460 lung = tested on: NCI-H460 lung
HOP-92 NSCLC = tested on: HOP-92 NSCLC
NCI-H522 lung = tested on: NCI-H522 lung
A549/ATCC NSCLC = tested on: A549/ATCC NSCLC
786-0 renal = tested on: 786-0 renal
COLO 205 colon = tested on: COLO 205 colon
DU-145 prostate = tested on: DU-145 prostate
K-562 leukemia = tested on: K-562 leukemia
MALME-3M melanoma = tested on: MALME-3M melanoma
MDA-MB-231 breast = tested on: MDA-MB-231 breast
RXF 393 renal = tested on: RXF 393 renal
SF-268 CNS = tested on: SF-268 CNS
SF-295 CNS = tested on: SF-295 CNS
SF-539 CNS = tested on: SF-539 CNS
UACC-257 melanoma = tested on: UACC-257 melanoma
M14 melanoma = tested on: M14 melanoma

Measured: growth

COc1ccc(Nc2ncc(C#N)c(NCCCNC(=O)C3CCC3)n2)cc1
active: RXF 393 renal -4.62%
inactive: NCI-H23 lung 67.6% | NCI-H226 lung 49% | NCI-H322M lung 80.8% | HOP-62 NSCLC 31.4% | NCI-H460 lung 41.7% | HOP-92 NSCLC 64.3% | NCI-H522 lung 85.1% | A549/ATCC NSCLC 61.2% | 786-0 renal 50.4% | COLO 205 colon 33.3% | DU-145 prostate 60.7% | K-562 leukemia 50.4% | MALME-3M melanoma 78.8% | MDA-MB-231 breast 56.5% | SF-268 CNS 30.7% | SF-295 CNS 76.8% | SF-539 CNS 28.5% | UACC-257 melanoma 113% | M14 melanoma 70.9%

O=C(NN1C(=O)CSC1c1cccc([N+](=O)[O-])c1)c1ccc(NC(=O)c2ccccn2)cc1 (stereo not given)
inactive: NCI-H23 lung 94.4% | NCI-H226 lung 106% | NCI-H322M lung 90.5% | HOP-62 NSCLC 95.4% | NCI-H460 lung 102% | HOP-92 NSCLC 104% | NCI-H522 lung 95.3% | A549/ATCC NSCLC 100% | 786-0 renal 96.9% | COLO 205 colon 103% | DU-145 prostate 94.1% | K-562 leukemia 100% | MALME-3M melanoma 94.4% | MDA-MB-231 breast 113% | RXF 393 renal 115% | SF-268 CNS 96.1% | SF-295 CNS 97.2% | SF-539 CNS 99.8% | UACC-257 melanoma 99% | M14 melanoma 102%

Cc1cc(C(=O)CCCC(=O)c2cc(C)c(O)c(C)c2)cc(C)c1O
inactive: NCI-H23 lung 99.8% | NCI-H226 lung 85% | NCI-H322M lung 114% | HOP-62 NSCLC 98.9% | NCI-H460 lung 112% | HOP-92 NSCLC 82.9% | NCI-H522 lung 91.1% | A549/ATCC NSCLC 104% | 786-0 renal 93.9% | DU-145 prostate 109% | K-562 leukemia 27.4% | MALME-3M melanoma 92.3% | MDA-MB-231 breast 98.1% | RXF 393 renal 84.2% | SF-268 CNS 99% | SF-295 CNS 99.9% | SF-539 CNS 102% | UACC-257 melanoma 105% | M14 melanoma 98.6%
active: COLO 205 colon -53.1%

COc1ccc2cc(C(=O)N3CCC([C@@H](C)C(=O)NCc4ccc5c(c4)OCO5)CC3)[nH]c2c1
inactive: NCI-H23 lung 26.3% [50 µM] | NCI-H322M lung 86.7% [50 µM] | NCI-H460 lung 41.9% [50 µM] | A549/ATCC NSCLC 53.7% [50 µM] | COLO 205 colon 88.5% [50 µM] | DU-145 prostate 60.5% [50 µM] | K-562 leukemia 77.2% [50 µM] | MALME-3M melanoma 44.2% [50 µM] | MDA-MB-231 breast 34.1% [50 µM] | SF-268 CNS 32.9% [50 µM] | SF-295 CNS 48.1% [50 µM] | SF-539 CNS 41.1% [50 µM] | UACC-257 melanoma 77.8% [50 µM] | M14 melanoma 65.2% [50 µM]
active: NCI-H226 lung -5.97% [50 µM] | HOP-62 NSCLC -1.78% [50 µM] | HOP-92 NSCLC -17.6% [50 µM] | NCI-H522 lung -6.66% [50 µM] | 786-0 renal -10.5% [50 µM] | RXF 393 renal -1.62% [50 µM]

Cc1cccc(N=Nc2cccc(C)c2)c1
inactive: NCI-H23 lung 92.5% | NCI-H226 lung 100% | NCI-H322M lung 98.5% | HOP-62 NSCLC 104% | NCI-H460 lung 102% | HOP-92 NSCLC 85.9% | NCI-H522 lung 97.4% | A549/ATCC NSCLC 104% | 786-0 renal 116% | COLO 205 colon 111% | DU-145 prostate 112% | K-562 leukemia 138% | MALME-3M melanoma 100% | MDA-MB-231 breast 86.4% | RXF 393 renal 115% | SF-268 CNS 110% | SF-295 CNS 97.9% | SF-539 CNS 110% | UACC-257 melanoma 113% | M14 melanoma 108%

Cc1cc(=O)n(C(=S)Nc2ccc(Cl)cc2)c2cc(O)ccc12
inactive: NCI-H23 lung 85.6% | NCI-H226 lung 80.5% | NCI-H322M lung 97.7% | HOP-62 NSCLC 84.1% | NCI-H460 lung 110% | HOP-92 NSCLC 84.6% | NCI-H522 lung 94.9% | A549/ATCC NSCLC 106% | 786-0 renal 109% | COLO 205 colon 103% | DU-145 prostate 109% | K-562 leukemia 113% | MALME-3M melanoma 91.5% | MDA-MB-231 breast 92.4% | RXF 393 renal 99.7% | SF-268 CNS 102% | SF-295 CNS 99.8% | SF-539 CNS 101% | UACC-257 melanoma 110% | M14 melanoma 108%

Cc1nn(C)c2ncnc(N/N=C/c3cccc(O)c3O)c12
inactive: NCI-H23 lung 20.8% | NCI-H226 lung 42.7% | NCI-H322M lung 14.7% | HOP-92 NSCLC 23.3% | NCI-H522 lung 19.9% | A549/ATCC NSCLC 20.9% | DU-145 prostate 18.1% | K-562 leukemia 12.7% | MDA-MB-231 breast 24.7% | RXF 393 renal 11% | SF-295 CNS 18.3%
active: HOP-62 NSCLC 4.24% | NCI-H460 lung 2.65% | 786-0 renal 2.11% | COLO 205 colon -3.31% | MALME-3M melanoma -11.5% | SF-268 CNS 6.68% | SF-539 CNS 5.37% | UACC-257 melanoma 3.75% | M14 melanoma -48.5%

COCCn1cc(-c2nc(-c3c[nH]c4ncccc34)cs2)c2ccccc21
active: HOP-92 NSCLC 2.56%
inactive: NCI-H23 lung 40.7% | NCI-H226 lung 48.2% | NCI-H322M lung 43.4% | HOP-62 NSCLC 47.2% | NCI-H460 lung 22.6% | NCI-H522 lung 46.7% | A549/ATCC NSCLC 52.2% | 786-0 renal 77.9% | COLO 205 colon 24.8% | DU-145 prostate 85.5% | K-562 leukemia 28.5% | MALME-3M melanoma 97.8% | MDA-MB-231 breast 22.5% | RXF 393 renal 51.6% | SF-268 CNS 63.9% | SF-295 CNS 68.8% | SF-539 CNS 68.4% | UACC-257 melanoma 87.3% | M14 melanoma 68.6%
